Measurements reported in PubChem BioAssay (Tox21).
Inconclusive results are not listed. Entries that show only a call come without a potency. Active and inactive are the calls of the source. Calls come from the whole dose curve; as a rule, active = well fitted cell-killing curve with a large enough effect in the repeat runs; inconclusive = weak or mixed curves, or effect the other way; inactive = flat fitted curve, though single readings scatter.

Assay: cAMP Responsive Elements (CRE) small molecule agonists, cell-based qHTS assay: qHTS cell viability counter screen (AID 2060914); note: nearly all actives have a fitted effect of over 50% in size
Conditions: CRE-bla HEK293T viability, CellTiter-Glo luminescence, 5 h; series mostly up to 92.4 µM
Source text: National Center for Advancing Translational Sciences [NCATS]
Division of Preclinical Innovation [DPI]
U.S. Environmental Protection Agency [EPA]
National Institutes of Environmental Health Sciences [NIEHS]
National Toxicology Program [NTP]
U.S. Food and Drug Administration [FDA]
CREB (cyclic-AMP Responsive Element Binding Protein) is a cellular transcription factor. It binds to certain DNA sequences called cAMP Responsive Elements (CRE) and regulates the transcription of the genes. […] This cell line can be used to find agonists/antagonists of the cyclic AMP signaling pathway. The activation of the report gene under culture conditions can be detected by fluorescence intensity. This cell line has been used to screen the Tox21 10K compound library to identify agonists that induce oxidative stress. The cytotoxicity of the Tox21 compound library against the CRE-bla cell line was tested in parallel by measuring the cell viability using CellTiter-Glo assay (Promega, Madison, WI) in the same wells.
Tox21 Assay Protocol Summary:
CRE-bla Hek 293T cells were suspended in assay medium (DMEM containing 10% dialyzed FBS, 0.1 mM NEAA, 1 mM sodium pyruvate and 25 mM HEPES) and dispensed at 2,000 cells/5 uL /well into 1536-well black wall/clear bottom plates using a Multidrop Combi (ThermoFisher Scientific, Waltham, MA) dispenser. After the assay plates were incubated at 37 C/5% CO2 for 18 hrs, 23 nL of compounds dissolved in DMSO, positive controls or DMSO only was transferred to the assay plate by a pintool workstation (Kalypsys, San Diego, CA). After the plates were incubated at 37 C/5% CO2 for 3 hrs, 1 uL of LiveBLAzer B/G FRET substrate (Invitrogen, Carlsbad, CA) was added to each well using Bioraptr Flying Reagent Dispenser (FRD, Aurora Discovery, San Diego, CA). The plates were incubated at room temperature for 2 h, then fluorescence intensities were measured using an Envision plate reader (PerkinElmer, Shelton, CT) at Excitation 405nm, Emission 460nm and 530nm. The % activity was determined from the ratio of 460nm/530nm. For cell viability readout that measures cytotoxicity, 4 uL /well of CellTiter-Glo reagent was added into the assay plates using Bioraptr FRD. After 30 min incubation at room temperature, the luminescence intensity in the assay plates was measured using a ViewLux (PerkinElmer, Shelton, CT) plate reader.

**Q.** With `COC(=O)C1CCC(C(=O)OC)CC1` (stereo not given) as the compound, how does the Potency read?
**A.** inactive

**Q.** With `C1=CCC(c2ccccc2)CC1` (stereo not given) as the compound, how does the Potency read?
**A.** inactive

**Q.** Which Potency does the source give for `O=C(O)CNC(=O)c1ccccc1` here?
**A.** inactive

**Q.** For `CC(=O)O[C@]1(C(C)=O)CC[C@H]2[C@@H]3C=C(Cl)C4=CC(=O)CC[C@]4(C)[C@H]3CC[C@@]21C`, which Potency is on record?
**A.** inactive

**Q.** For `Nc1nc(CC(=O)O)cs1`, which Potency is on record?
**A.** inactive

**Q.** With `CC(C)(C)C(=O)OCOP(=O)(COCCn1cnc2c(N)ncnc21)OCOC(=O)C(C)(C)C` as the compound, how does the Potency read?
**A.** inactive

**Q.** For `c1cnccn1`, which Potency is on record?
**A.** inactive

**Q.** With `CCCCOCCOC(=O)c1cccnc1` as the compound, how does the Potency read?
**A.** inactive

**Q.** Which Potency does the source give for `O=C(CCCN1CCC(O)(c2cccc(C(F)(F)F)c2)CC1)c1ccc(F)cc1` here?
**A.** inactive

**Q.** Which Potency does the source give for `Cc1ccc(C=O)s1` here?
**A.** inactive

**Q.** With `CCCCC(CC)COC(=O)CCCCC(=O)OCc1ccccc1` (stereo not given) as the compound, how does the Potency read?
**A.** inactive

**Q.** With `FC(F)(F)c1ccccc1` as the compound, how does the Potency read?
**A.** inactive

**Q.** With `CCn1nc(C(=O)O)c(=O)c2cc3c(cc21)OCO3` as the compound, how does the Potency read?
**A.** inactive

**Q.** Which Potency does the source give for `CCCCCCCCN(C)CCCCCCCC` here?
**A.** inactive

**Q.** Which Potency does the source give for `CC(C)[C@@H]1CC[C@@H](C)CC1=O` here?
**A.** inactive

**Q.** For `CC(C)CCOC(=O)/C=C/c1ccccc1`, which Potency is on record?
**A.** inactive

**Q.** For `FC(F)(F)c1ccc(Cl)c(Cl)c1`, which Potency is on record?
**A.** inactive

**Q.** With `CCC(=O)OCCC(C)CCC=C(C)C` (stereo not given) as the compound, how does the Potency read?
**A.** inactive

**Q.** For `Cc1ccc([N+](=O)[O-])cc1N`, which Potency is on record?
**A.** inactive

**Q.** For `c1ccc(Sc2ccccc2)cc1`, which Potency is on record?
**A.** inactive

**Q.** Which Potency does the source give for `OC1(c2ccc(Cl)cc2)CCNCC1` here?
**A.** inactive

**Q.** Which Potency does the source give for `CCC(C)(CCC(C)C)C(=O)[O][Sn]([CH3])([CH3])[O]C(=O)C(C)(CC)CCC(C)C` (stereo not given) here?
**A.** inactive

**Q.** With `CCCCCCCCCCCCCCCCCC(=O)OCC(O)CO` (stereo not given) as the compound, how does the Potency read?
**A.** inactive

**Q.** Which Potency does the source give for `Cc1ccc2c(c1)C(=O)OC2=O` here?
**A.** inactive

**Q.** For `CCCCCCC1CCCC(=O)O1` (stereo not given), which Potency is on record?
**A.** inactive

**Q.** With `CCOc1cccc(N)c1` as the compound, how does the Potency read?
**A.** inactive

**Q.** Which Potency does the source give for `O=Nc1ccc(NO)cc1` here?
**A.** inactive

**Q.** Which Potency does the source give for `CCc1c(Br)c(Br)c(Br)c(Br)c1Br` here?
**A.** inactive

**Q.** With `CN(C)C(=O)Nc1ccccc1` as the compound, how does the Potency read?
**A.** inactive

**Q.** Which Potency does the source give for `CC1(C)[C@H]2CC[C@]1(C)C(=O)C2` here?
**A.** inactive

**Q.** For `CS(C)=O`, which Potency is on record?
**A.** inactive

**Q.** Which Potency does the source give for `c1ccc2c(c1)CCCC2C1=NCCN1` (stereo not given) here?
**A.** inactive

**Q.** With `Cc1ccc(N=Nc2c(O)c(C(=O)O)cc3ccccc23)c(S(=O)(=O)O)c1` as the compound, how does the Potency read?
**A.** inactive

**Q.** For `Clc1nc(C(Cl)(Cl)Cl)c(Cl)c(Cl)c1Cl`, which Potency is on record?
**A.** inactive

**Q.** With `Cc1ccc2cccnc2c1` as the compound, how does the Potency read?
**A.** inactive

**Q.** With `O=C1c2ccccc2C(=O)c2c1ccc(O)c2O` as the compound, how does the Potency read?
**A.** inactive

**Q.** With `C=CC(=O)OCCOc1ccccc1` as the compound, how does the Potency read?
**A.** inactive

**Q.** With `O=C1CCC(C2CCCCC2)CC1` as the compound, how does the Potency read?
**A.** inactive

**Q.** Which Potency does the source give for `CC(=O)NC(Cc1ccccc1)C(=O)O` (stereo not given) here?
**A.** inactive

**Q.** With `CC(C)CCOC(=O)CC(C)C` as the compound, how does the Potency read?
**A.** inactive
